Reference: PubChem BioAssay (NCATS)
Values joined by “and” are separate entries in the source; they are usually repeats but may differ in a detail not shown here. Identical values can stand only once. Inconclusive results are not listed. Active and inactive are the calls of the source. Unless noted, calls come from the whole dose curve; as a rule, active = well fitted curve in the direction sought with a large enough effect; inconclusive = small, poorly fitted or top-dose-only effect, or another doubt; inactive = no such curve, though single readings can be large; an effect the other way counts as inactive or inconclusive.

What was measured:
[1] = biological target: Estrogen receptor (Homo sapiens) (UniProt P03372); test: qHTS assay for small molecule antagonists of estrogen receptor alpha signaling (AID 588513; active = well fitted curve in the direction sought with a large enough effect in the signal ratio, with a control signal flat, not every such curve was filed as active; the % refers to the signal ratio; note: % is set by controls: 0 for no effect and ±100 for the full control effect)
How it was run: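 Antagonist-mode qHTS in ER-alpha-UAS-bla HEK 293 cells: compound titration, 0.5nM estradiol for 18 h, CCF4 fluorescence, Hill-derived IC50.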

[2] = biological target: Estrogen receptor (Homo sapiens) (UniProt P03372); test: qHTS assay for small molecule agonists of estrogen receptor alpha signaling (AID 588514; calls by dose curve;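 note: 0% = vehicle only and 100% = reference agonist; nearly all actives have a fitted effect of over 70% in size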)
How it was run: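 ER-alpha-UAS-bla GripTite HEK293 cells, 5000/well in 2% charcoal/dextran-stripped FBS medium, treated with compound titrations 18 h at 37 C. CCF4 beta-lactamase read by fluorescence after 2 h RT; normalised to 20 nM 17-beta-estradiol (100%) and DMSO (0%), Hill fit for EC50 and efficacy.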

[3] = biological target: Peroxisome proliferator-activated receptor delta (Homo sapiens) (UniProt Q03181); test: qHTS assay for small molecule agonists of peroxisome proliferator-activated receptor delta signaling (AID 588534; calls by dose curve;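 note: 0% = DMSO basal wells and 100% = positive control agonist at 10 µM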)
How it was run: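 Cells carrying a PPAR-delta beta-lactamase reporter were treated with compounds for 18 h at 37 °C in agonist mode. CCF4 fluorescence was read after 2 h; EC50 and efficacy from Hill fits.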

[4] = biological target: Peroxisome proliferator-activated receptor gamma (Homo sapiens) (UniProt P37231); test: qHTS assay for small molecule agonists of peroxisome proliferator-activated receptor gamma signaling (AID 588536; active = well fitted curve in the direction sought with a large enough effect in the signal ratio, with a control signal flat, not every such curve was filed as active; the % refers to the signal ratio;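 note: 0% = DMSO basal wells and 100% = rosiglitazone at 2 µM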)
How it was run: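 HEK293 UAS-bla reporter line, 1% charcoal/dextran FBS; titration, 16 h, 37 C; CCF4 loading 2 h RT; fluorescence 460/530 nm. Normalized to rosiglitazone 2 uM = 100%, DMSO = 0%.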

[5] = biological target: Vitamin D3 receptor (Homo sapiens) (UniProt P11473); test: qHTS assay for small molecule antagonists of vitamin D receptor signaling (AID 588541; calls by dose curve;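 note: receptor activated by calcitriol during compound treatment; series mostly up to about 77 µM; % is set by controls: 0 for no effect and ±100 for the full control effect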)
How it was run: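 VDR-UAS-bla HEK293T cells in 2% charcoal-stripped FBS were stimulated with 1-alpha,25-dihydroxyvitamin D3 (3 nM final) plus compound for 16 h at 37 C. The beta-lactamase CCF4 readout was normalized to 50 nM agonist and DMSO, and Hill fits gave IC50.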

[6] = biological target: Vitamin D3 receptor (Homo sapiens) (UniProt P11473); test: qHTS assay for small molecule agonists of vitamin D receptor signaling (AID 588543; calls by dose curve;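 note: 0% = DMSO basal and 100% = reference agonist control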)
How it was run: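 Measured: β-lactamase reporter activity (CCF4, 405 nm excitation, 460/530 nm emission) in HEK293T VDR-UAS-bla cells after 16 h compound exposure at 37 °C. Normalization against 50 nM 1α,25-dihydroxyvitamin D3 and DMSO; Hill-fit EC50.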

[7] = biological target: Retinoic acid receptor RXR-alpha (Homo sapiens) (UniProt P19793); test: qHTS assay for small molecule agonists of retinoid X receptor alpha signaling (AID 588544; calls by dose curve;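 note: 0% = DMSO basal wells and 100% = reference agonist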)
[8] = biological target: Thyroid hormone receptor beta (Homo sapiens) (UniProt P10828); test: qHTS assay for small molecule agonists of thyroid hormone receptor beta signaling (AID 588545; calls by dose curve;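 note: 0% = DMSO only and 100% = 10 nM T3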)
How it was run: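 TR-UAS-bla GripTite HEK 293 cells (2500/well, medium with 2% charcoal/dextran FBS) were treated in agonist mode for 18 h at 37 C, titrated. Beta-lactamase was read by CCF4 ratio after 2 h; normalized to 10 nM T3 (100%) and DMSO, Hill-fitted for EC50 and efficacy.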

[9] = qHTS assay for small molecule antagonists of retinoid X receptor alpha signaling (AID 588546; active = well fitted inhibition curve with a large enough effect in the signal ratio, with a control signal flat, not every such curve was filed as active; the % refers to the signal ratio;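 note: cells stimulated with 9-cis-retinoic acid as agonist; % is set by controls: 0 for no effect and ±100 for the full control effect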); settings: HEK293T RXRa-UAS-bla, beta-lactamase ratio, antagonist mode; measured here: W530 green channel, cytotoxicity proxy
How it was run: (§1)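 Beta-lactamase reporter inhibition, read as CCF4 fluorescence ratio (ex 405, em 460/530 nm) after 2 h at RT. HEK293T UAS-bla cells, 2500/well, were stimulated with 9-cis-RA at 500 or 100 nM final alongside test compound for 18 h at 37 C.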

[10] = biological target: Retinoic acid receptor RXR-alpha (Homo sapiens) (UniProt P19793); test: as above; settings: HEK293T RXRa-UAS-bla, beta-lactamase ratio, antagonist mode
How it was run: as §1

[11] = qHTS assay for environmental chemicals that activate the Aryl hydrocarbon Receptor (AhR) signaling pathway (AID 651777); settings: 1A2-DRE human hepatoma cells, luciferase, 24 h; activation: stronger effect = higher value; note: % of control where 0% means no effect; nearly all actives have a fitted effect of over 15% in size
How it was run: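 Following a 24 hr incubation with test chemicals at 37 C and 5% CO2, 1A2-DRE human hepatoma cells received One-Glo reagent; after 30 min at room temperature, luciferase output reflected CYP1A2 induction via AhR.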

[12] = biological target: Peroxisome proliferator-activated receptor alpha (Homo sapiens) (UniProt Q07869); test: qHTS assay for small molecule agonists of the peroxisome proliferator-activated receptor alpha (PPARalpha) signaling pathway (AID 651778); settings: PathHunter PPARalpha complementation, chemiluminescence, 6 h; max response: stronger effect = higher value; note: % of control where 0% means no effect
How it was run: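 Enzyme-fragment complementation assay in which ligand-bound PPARalpha translocates and forms an active enzyme that generates chemiluminescence. Cells were plated overnight, exposed to compound for 6 hr at 37 C, and then given detection reagent for 60 min at room temperature.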

[13] = qHTS assay for small molecule agonists of the antioxidant response element (ARE) signaling pathway measured by Nrf2-dependant transcriptional activity - cell viability counter screen (AID 720653; active = well fitted curve in the direction sought with a large enough effect in the repeat runs; an effect the other way counts as inactive or inconclusive; note: % is set by controls: 0 for no effect and ±100 for the full control effect); settings: ARE-bla HepG2 viability, CellTiter-Glo ATP luminescence, 16 h; max response: stronger effect = lower value
How it was run: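 ARE-bla HepG2 cells treated with compounds for 16 h at 37C; this counter screen measures viability as intracellular ATP by CellTiter-Glo luminescence after 30 min at room temperature.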

[14] = qHTS assay for cell viability of HEK293 cells (AID 743288); settings: ATP luminescence (CellTiter-Glo), 18 h; max response: stronger effect = lower value; note: % is set by controls: 0 for no effect and ±100 for the full control effect; nearly all actives have a fitted effect of over 50% in size
How it was run: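 Luminescent ATP quantitation served as the viability read-out. Cells (parental HEK293, 2,000/well) received compounds after at least 5 h at 37 C and were exposed for 18 h before a 30 min room-temperature reagent step.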

[15] = qHTS assay for cell viability of the p53RE-bla HCT-116 cell line (AID 743292); note: % is set by controls: 0 for no effect and ±100 for the full control effect; nearly all actives have a fitted effect of over 55% in size
How it was run: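 After plating at 4,000 cells per well and a 5 h rest at 37 C, HCT-116 cells carrying p53RE-bla received test chemicals in DMSO. Sixteen hours later at 37 C, CellTiter-Glo was added and luminescence recorded following 30 min at room temperature.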

[16] = biological target: Glucocorticoid receptor (Homo sapiens) (UniProt P04150); test: qHTS assay for small molecule agonists of glucocorticoid receptor signaling (AID 588532; active = well fitted curve in the direction sought with a large enough effect in the signal ratio, with a control signal flat; the % refers to the signal ratio;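 note: 100% = dexamethasone at 0.1 µM and 0% = DMSO only wells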); settings: HeLa MMTV-bla, beta-lactamase ratio, agonist, 18 h; activation: stronger effect = higher value, percent of dexamethasone control, DMSO zero
How it was run: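 MMTV-bla HeLa beta-lactamase reporter cells in 1% charcoal/dextran FBS medium, compounds up to 92 uM for 18 h at 37 C, CCF4 readout; normalized to 0.1 uM dexamethasone (100%), EC50 and efficacy from Hill fits.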

[17] = qHTS assay for small molecule activators of the p53 signaling pathway (AID 651743; active = well fitted activation curve with a large enough effect in the signal ratio, not every such curve was filed as active; the % refers to the signal ratio; note: series mostly up to about 92 µM; % of control where 0% means no effect); settings: HCT-116 p53RE-bla, beta-lactamase FRET ratio, 16 h; activation: stronger effect = higher value
How it was run: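 p53RE-bla HCT-116 cells carrying a beta-lactamase reporter under p53 response elements were exposed to compounds for 16 hours at 37 C. Reporter activity read as fluorescence after 2 hours at room temperature with LiveBLAzer B/G FRET substrate.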

[18] = biological target: Nuclear receptor subfamily 1 group I member 2 (Rattus norvegicus) (UniProt Q9R1A7); test: qHTS assay for small molecule activators of the rat pregnane X receptor (rPXR) signaling pathway (AID 651751; call rule not given here; note: 0% is about no effect); settings: rPXR reporter cells, luciferase (One-Glo), 24 h
[19] = qHTS assay for small molecule agonists of the antioxidant response element (ARE) signaling pathway measured by Nrf2-dependant transcriptional activity (AID 720636; active = well fitted curve in the direction sought with a large enough effect in the repeat runs; an effect the other way counts as inactive or inconclusive;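 note: HepG2 cells with an ARE-driven luciferase reporter; % of control where 0% means no effect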)
How it was run: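 ONE-Glo luminescence, read 30 min after reagent addition at room temperature, reflected ARE reporter activity in HepG2 cells that had been incubated with compound for 16 hr at 37 C in 1% dialyzed FBS.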

[20] = qHTS assay for small molecule activators of the nuclear factor-kappa B (NF-kB) signaling pathway (AID 651749; active = well fitted activation curve with a large enough effect in the signal ratio; the % refers to the signal ratio; note: series mostly up to about 77 µM; % of control where 0% means no effect); settings: NF-kB-bla ME-180 cells, beta-lactamase FRET ratio, 16 h; activation: stronger effect = higher value
How it was run: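 NF-kB-bla ME-180 cells carrying a beta-lactamase reporter under an NF-kB response element, 2,000 cells/well, exposed to compound for 16 hr at 37C; FRET-based beta-lactamase fluorescence read-out of pathway activation.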

Vitamin D3 receptor (Homo sapiens), sequence (P11473 whole entry, looked up): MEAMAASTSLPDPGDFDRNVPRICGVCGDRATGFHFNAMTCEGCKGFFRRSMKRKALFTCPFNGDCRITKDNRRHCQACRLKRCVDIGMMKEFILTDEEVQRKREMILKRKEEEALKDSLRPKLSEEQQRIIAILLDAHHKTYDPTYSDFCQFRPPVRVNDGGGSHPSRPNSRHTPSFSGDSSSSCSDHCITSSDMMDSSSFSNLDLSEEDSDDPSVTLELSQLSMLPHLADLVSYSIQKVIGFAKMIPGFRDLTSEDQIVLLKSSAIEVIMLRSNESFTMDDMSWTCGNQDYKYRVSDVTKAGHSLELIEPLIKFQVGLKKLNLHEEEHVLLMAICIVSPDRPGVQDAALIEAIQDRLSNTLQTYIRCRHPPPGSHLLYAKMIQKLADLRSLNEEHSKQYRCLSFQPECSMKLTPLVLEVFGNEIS
Peroxisome proliferator-activated receptor gamma (Homo sapiens), sequence (P37231 whole entry, looked up): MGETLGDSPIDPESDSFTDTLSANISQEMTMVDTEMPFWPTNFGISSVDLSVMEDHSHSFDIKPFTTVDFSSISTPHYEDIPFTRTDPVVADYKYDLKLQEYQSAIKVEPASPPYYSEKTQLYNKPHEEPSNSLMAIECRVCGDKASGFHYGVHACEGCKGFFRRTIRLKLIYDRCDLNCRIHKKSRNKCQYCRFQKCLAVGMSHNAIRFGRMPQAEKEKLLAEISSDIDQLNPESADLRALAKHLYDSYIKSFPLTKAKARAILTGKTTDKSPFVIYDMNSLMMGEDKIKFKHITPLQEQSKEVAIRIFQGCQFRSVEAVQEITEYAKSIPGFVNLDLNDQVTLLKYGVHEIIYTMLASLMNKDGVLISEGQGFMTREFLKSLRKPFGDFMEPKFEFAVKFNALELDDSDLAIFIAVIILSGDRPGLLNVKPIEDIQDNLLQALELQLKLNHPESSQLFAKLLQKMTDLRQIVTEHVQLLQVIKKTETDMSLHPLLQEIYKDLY
Peroxisome proliferator-activated receptor alpha (Homo sapiens), sequence (Q07869 whole entry, looked up, the tested form may be a part): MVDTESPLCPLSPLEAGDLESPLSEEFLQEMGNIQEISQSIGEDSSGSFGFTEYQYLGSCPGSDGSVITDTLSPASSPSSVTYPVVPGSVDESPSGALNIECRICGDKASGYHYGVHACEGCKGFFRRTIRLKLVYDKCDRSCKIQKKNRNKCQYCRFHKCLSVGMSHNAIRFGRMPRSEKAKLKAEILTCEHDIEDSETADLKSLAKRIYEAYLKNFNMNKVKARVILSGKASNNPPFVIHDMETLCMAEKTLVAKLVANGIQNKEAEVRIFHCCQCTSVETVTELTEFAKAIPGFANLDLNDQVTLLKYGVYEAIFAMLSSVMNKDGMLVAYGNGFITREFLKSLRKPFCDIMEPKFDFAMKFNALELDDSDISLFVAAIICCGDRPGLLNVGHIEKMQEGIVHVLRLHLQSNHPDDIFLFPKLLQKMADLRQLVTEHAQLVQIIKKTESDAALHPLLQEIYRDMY
Peroxisome proliferator-activated receptor delta (Homo sapiens), sequence (Q03181 whole entry, looked up): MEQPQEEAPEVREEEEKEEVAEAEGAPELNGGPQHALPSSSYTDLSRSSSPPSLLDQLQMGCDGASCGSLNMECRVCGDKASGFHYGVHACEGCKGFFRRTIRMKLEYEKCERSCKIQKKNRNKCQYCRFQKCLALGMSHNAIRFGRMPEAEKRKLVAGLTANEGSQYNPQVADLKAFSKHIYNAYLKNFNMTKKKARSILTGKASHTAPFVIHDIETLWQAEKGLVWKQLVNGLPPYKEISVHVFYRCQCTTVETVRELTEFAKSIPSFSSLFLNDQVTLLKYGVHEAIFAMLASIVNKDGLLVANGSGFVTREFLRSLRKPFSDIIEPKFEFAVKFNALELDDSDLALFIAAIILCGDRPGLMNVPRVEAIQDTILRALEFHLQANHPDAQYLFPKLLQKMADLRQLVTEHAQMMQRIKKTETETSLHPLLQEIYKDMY
Retinoic acid receptor RXR-alpha (Homo sapiens), sequence (P19793 whole entry, looked up): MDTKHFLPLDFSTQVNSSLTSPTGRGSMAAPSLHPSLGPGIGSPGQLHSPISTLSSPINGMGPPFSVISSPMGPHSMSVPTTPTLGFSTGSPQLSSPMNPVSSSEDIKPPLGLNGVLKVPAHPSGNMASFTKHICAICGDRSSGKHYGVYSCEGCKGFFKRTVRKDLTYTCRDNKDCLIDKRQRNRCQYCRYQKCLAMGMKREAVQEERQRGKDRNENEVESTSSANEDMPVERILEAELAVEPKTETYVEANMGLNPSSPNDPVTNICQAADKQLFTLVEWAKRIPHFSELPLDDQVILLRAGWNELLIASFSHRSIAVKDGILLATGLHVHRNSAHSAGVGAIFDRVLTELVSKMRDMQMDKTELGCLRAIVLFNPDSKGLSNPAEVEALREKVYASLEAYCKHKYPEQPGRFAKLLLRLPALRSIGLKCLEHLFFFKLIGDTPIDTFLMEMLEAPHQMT
Nuclear receptor subfamily 1 group I member 2 (Rattus norvegicus), sequence (Q9R1A7 whole entry, looked up): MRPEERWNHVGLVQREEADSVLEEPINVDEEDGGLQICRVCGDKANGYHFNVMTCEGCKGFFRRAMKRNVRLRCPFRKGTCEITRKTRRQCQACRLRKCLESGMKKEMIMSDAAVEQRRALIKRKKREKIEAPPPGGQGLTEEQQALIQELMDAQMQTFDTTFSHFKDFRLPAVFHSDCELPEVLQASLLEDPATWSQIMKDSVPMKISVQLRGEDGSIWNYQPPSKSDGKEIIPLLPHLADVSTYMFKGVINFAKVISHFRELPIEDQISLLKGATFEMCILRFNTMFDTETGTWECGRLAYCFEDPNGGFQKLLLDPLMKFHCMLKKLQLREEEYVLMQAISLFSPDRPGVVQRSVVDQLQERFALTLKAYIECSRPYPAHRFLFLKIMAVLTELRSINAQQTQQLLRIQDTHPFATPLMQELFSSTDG
Thyroid hormone receptor beta (Homo sapiens), sequence (P10828 whole entry, looked up): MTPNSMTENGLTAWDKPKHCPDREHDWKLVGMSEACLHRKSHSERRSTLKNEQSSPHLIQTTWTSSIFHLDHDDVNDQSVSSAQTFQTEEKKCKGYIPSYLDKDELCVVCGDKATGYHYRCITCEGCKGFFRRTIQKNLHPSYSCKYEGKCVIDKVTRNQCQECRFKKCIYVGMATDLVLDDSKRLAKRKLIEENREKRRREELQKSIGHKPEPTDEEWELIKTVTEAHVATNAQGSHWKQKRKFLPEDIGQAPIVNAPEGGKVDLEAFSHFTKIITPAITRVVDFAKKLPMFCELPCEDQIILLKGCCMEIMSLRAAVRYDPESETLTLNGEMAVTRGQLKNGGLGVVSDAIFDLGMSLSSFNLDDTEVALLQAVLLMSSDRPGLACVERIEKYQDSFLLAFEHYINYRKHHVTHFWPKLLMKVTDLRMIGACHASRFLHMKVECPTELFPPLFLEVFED
Estrogen receptor (Homo sapiens), sequence (P03372 whole entry, looked up): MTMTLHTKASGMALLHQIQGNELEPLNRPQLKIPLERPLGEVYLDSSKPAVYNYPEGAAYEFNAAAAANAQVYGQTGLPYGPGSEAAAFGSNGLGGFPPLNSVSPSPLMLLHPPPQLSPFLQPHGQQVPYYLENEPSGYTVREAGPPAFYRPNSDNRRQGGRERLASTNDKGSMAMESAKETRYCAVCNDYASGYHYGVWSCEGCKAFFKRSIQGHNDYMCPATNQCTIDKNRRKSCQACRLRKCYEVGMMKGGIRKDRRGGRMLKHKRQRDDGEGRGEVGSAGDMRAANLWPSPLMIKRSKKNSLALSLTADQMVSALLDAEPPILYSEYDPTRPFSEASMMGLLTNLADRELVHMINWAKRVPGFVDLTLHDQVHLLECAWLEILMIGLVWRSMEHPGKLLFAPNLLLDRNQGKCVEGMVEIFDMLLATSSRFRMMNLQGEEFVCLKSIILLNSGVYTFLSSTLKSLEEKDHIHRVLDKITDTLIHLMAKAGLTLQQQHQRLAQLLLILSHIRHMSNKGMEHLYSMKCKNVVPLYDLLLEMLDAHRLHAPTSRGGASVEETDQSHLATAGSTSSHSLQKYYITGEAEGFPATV
Glucocorticoid receptor (Homo sapiens), sequence (P04150 whole entry, looked up): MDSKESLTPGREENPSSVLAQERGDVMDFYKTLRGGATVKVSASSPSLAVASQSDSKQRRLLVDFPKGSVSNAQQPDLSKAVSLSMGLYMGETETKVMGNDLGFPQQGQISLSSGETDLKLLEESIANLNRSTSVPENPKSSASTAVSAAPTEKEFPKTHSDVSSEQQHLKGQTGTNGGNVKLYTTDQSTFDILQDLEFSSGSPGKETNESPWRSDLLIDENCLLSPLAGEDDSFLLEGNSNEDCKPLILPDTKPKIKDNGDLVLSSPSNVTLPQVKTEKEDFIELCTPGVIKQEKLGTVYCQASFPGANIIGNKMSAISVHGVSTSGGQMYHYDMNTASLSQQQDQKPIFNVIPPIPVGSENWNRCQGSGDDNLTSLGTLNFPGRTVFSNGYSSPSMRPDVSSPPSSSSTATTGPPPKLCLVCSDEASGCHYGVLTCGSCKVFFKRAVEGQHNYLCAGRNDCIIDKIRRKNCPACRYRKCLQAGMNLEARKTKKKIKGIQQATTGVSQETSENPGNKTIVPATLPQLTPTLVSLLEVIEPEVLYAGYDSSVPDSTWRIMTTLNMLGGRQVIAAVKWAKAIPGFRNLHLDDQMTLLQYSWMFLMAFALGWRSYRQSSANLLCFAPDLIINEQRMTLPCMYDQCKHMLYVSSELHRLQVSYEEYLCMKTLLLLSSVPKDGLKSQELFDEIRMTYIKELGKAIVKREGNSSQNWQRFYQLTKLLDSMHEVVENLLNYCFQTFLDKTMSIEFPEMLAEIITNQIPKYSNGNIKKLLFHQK

Row | SMILES | Potency [1] | Potency [2] | outcome [3] | Potency [4] | Potency [5] | outcome [6] | Potency [7] | Potency [8] | max response [9] | max response [10] | activation [11] | max response [12] | max response [13] | max response [14] | Potency [15] | activation [16] | activation [17] | max response [18] | Potency [19] | activation [20]
1 | Clc1ccccc1-c1nnc(-c2ccccc2Cl)nn1 | inactive | inactive | inactive | inactive | inactive | inactive | inactive | inactive | -19.7% | -5.51% (inactive) | 9.84% (inactive) | -0.0144% (inactive) | -3% (inactive) | -8.84% (inactive) | inactive |  |  |  |  | 
2 | Nc1nc(N)nc(Cl)n1 | inactive | inactive |  | inactive |  |  | inactive | inactive | -6.94% and -9.26% and -7.48% | -8.75% (inactive) and -3.8% (inactive) and 6.06% (inactive) | 0.466% (inactive) and 6.68% (inactive) and -2.27% (inactive) | 0.345% (inactive) and 0.412% (inactive) and -1.56% (inactive) | -27.2% (inactive) and -2.73% (inactive) and -17.4% (inactive) | -6.86% (inactive) and -11.8% (inactive) and -2.3% (inactive) | inactive | -0.33% (inactive) and 1.13% (inactive) | 14% (inactive) and -1.73% (inactive) | 0.0938% (inactive) and 1.1% (inactive) and -0.658% (inactive) |  | 
3 | CC1(C)Cc2cccc(O)c2O1 | inactive | inactive |  | inactive | inactive | inactive | inactive | inactive | -5.33% | -3.15% (inactive) | 0.293% (inactive) | -0.718% (inactive) | 7.61% (inactive) | 4.44% (inactive) | inactive |  |  | 1.61% (inactive) | inactive | 
4 | COP(=O)(OC)O/C(C)=C/C(=O)N(C)C | inactive | inactive | inactive | inactive |  |  | inactive |  | 0.42% | -0.431% (inactive) | 1.01% (inactive) |  | 15.8% (inactive) | 2.37% (inactive) | inactive |  | -0.0413% (inactive) | 1.37% (inactive) | inactive | -1.74% (inactive)
5 | O=C=Nc1ccc(Cl)cc1 | inactive | inactive | inactive | inactive |  | inactive | inactive | inactive | -4.38% | -10.5% (inactive) | 2.71% (inactive) | -0.75% (inactive) | -2.93% (inactive) | -9.38% (inactive) | inactive |  | 3.11% (inactive) | 8.51% (inactive) |  | -0.765% (inactive)
6 | COc1cnc(OC)n2nc(NS(=O)(=O)c3c(OCC(F)F)cccc3C(F)(F)F)nc12 | inactive | inactive | inactive | inactive |  |  |  | inactive | 8.71% | -13.9% (inactive) | 0.743% (inactive) | -1.19% (inactive) | -2.64% (inactive) | -8.21% (inactive) | inactive |  | 1.45% (inactive) | -1.36% (inactive) | inactive | 
